Source: PubChem BioAssay (EPA / NIEHS)
Active and inactive are the calls of the source. Rule for the calls: active = hit-call score of the fitted dose curve at least 0.9, where 1 is the maximum; inactive = score below 0.9.

Assays:
[1] = ATG_CRE_CIS: Attagene CIS-FACTORIAL HepG2 Assay for human cAMP Responsive Element (CRE) binding protein 3 (AID 2282926); conditions: HepG2 CRE cis-reporter, Attagene multiplexed mRNA; actives raise or lower the signal
In short: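 Cells carrying cis-regulated reporter constructs respond through their own endogenous factors. After 24 h treatment, RNA is reverse-transcribed, amplified, labelled and sized by capillary electrophoresis; up- and down-regulation are both scored against vehicle.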

[2] = target: CCAAT/enhancer-binding protein beta (Homo sapiens) (UniProt P17676); assay: ATG_C_EBP_CIS: Attagene CIS-FACTORIAL HepG2 Assay for human CCAAT/Enhancer Binding Protein (C/EBP) beta (AID 2282927); conditions: HepG2 Attagene cis-factorial transcription factor reporter; actives raise or lower the signal
CCAAT/enhancer-binding protein beta (Homo sapiens), sequence (P17676 whole entry, looked up): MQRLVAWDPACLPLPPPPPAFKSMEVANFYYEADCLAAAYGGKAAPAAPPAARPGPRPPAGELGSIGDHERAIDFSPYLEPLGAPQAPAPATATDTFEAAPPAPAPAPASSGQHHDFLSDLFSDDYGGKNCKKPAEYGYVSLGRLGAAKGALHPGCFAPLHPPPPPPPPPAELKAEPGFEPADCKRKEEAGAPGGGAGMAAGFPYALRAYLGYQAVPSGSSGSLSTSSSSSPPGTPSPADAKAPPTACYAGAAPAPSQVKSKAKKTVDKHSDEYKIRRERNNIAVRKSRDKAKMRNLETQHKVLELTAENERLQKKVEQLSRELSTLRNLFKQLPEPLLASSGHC
In short: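 Changes in reporter mRNA, rather than exogenous chimeric receptor activity, reflect native C/EBP signalling in transfected HepG2 cells dosed for 24 h; transcripts are detected by RT-PCR and capillary electrophoresis.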

[3] = ATG_CMV_CIS: Attagene CIS-FACTORIAL HepG2 Assay for human CMV (Internal Marker) (AID 2282928); conditions: HepG2 CMV promoter reporter, transcription factor profiling; actives raise or lower the signal;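 note: endpoint acts as a background internal control marker rather than a target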
In short: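 24 h chemical treatment, HepG2 with transient multi-reporter transfection; RNA → oligo(dT) RT → PCR → 6-FAM extension → HpaI digest → CE fluorescence. Bidirectional fit, DMSO negative control.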

[4] = ATG_DR4_LXR_CIS: Attagene CIS-FACTORIAL HepG2 Assay for human Liver X Receptor (LXR), DR4 submotif (AID 2282929); conditions: HepG2 Attagene DR4 cis-reporter, mRNA transcription; actives raise or lower the signal
In short: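 HepG2, transient MRTU transfection, cis-element (DR4) promoter; 24 h compound exposure; total RNA → oligo(dT) RT → PCR → 6-FAM primer extension → HpaI cut → CE. Gain/loss vs DMSO, bidirectional fit.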

[5] = target: Aryl hydrocarbon receptor (Homo sapiens) (UniProt P35869); assay: ATG_Ahr_CIS: Attagene CIS-FACTORIAL HepG2 Assay for human Aryl Hydrocarbon Receptor (Ahr) (AID 2282930); conditions: HepG2 AhR cis-factorial reporter transcription; actives raise or lower the signal
Aryl hydrocarbon receptor (Homo sapiens), sequence (P35869 whole entry, looked up): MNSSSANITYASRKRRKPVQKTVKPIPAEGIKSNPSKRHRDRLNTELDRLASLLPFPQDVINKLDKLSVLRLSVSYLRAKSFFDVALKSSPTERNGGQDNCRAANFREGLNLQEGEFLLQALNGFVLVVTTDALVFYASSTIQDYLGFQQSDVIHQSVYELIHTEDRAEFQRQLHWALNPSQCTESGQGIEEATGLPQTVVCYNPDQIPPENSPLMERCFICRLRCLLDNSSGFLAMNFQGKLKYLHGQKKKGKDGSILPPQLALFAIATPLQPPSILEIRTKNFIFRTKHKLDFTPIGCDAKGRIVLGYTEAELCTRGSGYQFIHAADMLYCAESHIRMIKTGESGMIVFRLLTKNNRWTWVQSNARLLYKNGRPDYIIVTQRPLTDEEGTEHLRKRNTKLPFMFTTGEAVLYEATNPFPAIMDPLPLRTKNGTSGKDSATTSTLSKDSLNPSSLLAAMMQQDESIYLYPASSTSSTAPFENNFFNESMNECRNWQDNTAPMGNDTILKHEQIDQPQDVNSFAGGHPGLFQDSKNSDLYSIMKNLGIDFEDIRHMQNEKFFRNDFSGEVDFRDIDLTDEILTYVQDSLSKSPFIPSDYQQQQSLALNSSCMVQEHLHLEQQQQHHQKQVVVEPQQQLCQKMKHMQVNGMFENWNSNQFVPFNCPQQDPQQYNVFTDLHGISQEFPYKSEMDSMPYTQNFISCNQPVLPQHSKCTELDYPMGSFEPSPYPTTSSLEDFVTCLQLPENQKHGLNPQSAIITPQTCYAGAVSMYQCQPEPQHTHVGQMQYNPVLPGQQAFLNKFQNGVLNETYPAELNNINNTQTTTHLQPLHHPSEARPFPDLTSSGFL
In short: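 HepG2, transient MRTU (cis) transfection, 24 h exposure. RNA → cDNA → PCR → 6-FAM primer extension → HpaI 2 h 37 C → CE. Fit: bidirectional, DMSO baseline.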

[6] = ATG_AP_1_CIS: Attagene CIS-FACTORIAL HepG2 Assay for human Activator Protein 1 (AP-1) (AID 2282931); conditions: HepG2 Attagene cis-factorial AP-1 reporter mRNA; actives raise or lower the signal
In short: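 Transient MRTU transfection of HepG2 → 24 h chemical treatment → RNA isolation, RT-PCR, 6-FAM labelling, HpaI digest → capillary electrophoresis. Fit: bidirectional, DMSO negative control.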

[7] = ATG_AP_2_CIS: Attagene CIS-FACTORIAL HepG2 Assay for human Activator Protein 2 (AP-2) (AID 2282932); conditions: HepG2 AP-2 cis-reporter, Attagene transcription factor profiling; actives raise or lower the signal
In short: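 Transiently transfected HepG2 cells are exposed to chemical for 24 h. Reporter transcripts are then measured as fluorescence following RT-PCR and capillary separation, and gain- or loss-of-signal is fitted relative to DMSO.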

[8] = ATG_BRE_CIS: Attagene CIS-FACTORIAL HepG2 Assay for human Bone Morphogenetic Protein (BMP) Response Element (BRE) (AID 2282933); conditions: HepG2 BMP response element reporter, Attagene transcription factor profiling; actives raise or lower the signal
In short: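 HepG2 cells transiently transfected with multiplexed cis-element reporter units were dosed with chemical for 24 h. Reporter mRNA was measured by RT-PCR with fluorescent labelling, HpaI digestion and capillary electrophoresis; bidirectional fitting relative to DMSO.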

[9] = target: Retinoic acid receptor alpha (Homo sapiens) (UniProt P10276); assay: ATG_DR5_RAR_CIS: Attagene CIS-FACTORIAL HepG2 Assay for human Retinoic Acid Receptor Alpha (RARE), DR5 submotif (AID 2282934); conditions: HepG2 Attagene cis-factorial RARE DR5 reporter, mRNA; actives raise or lower the signal;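 for AC50: reporter responds to endogenous RAR alpha beta and gamma in HepG2 not RARA alone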
Retinoic acid receptor alpha (Homo sapiens), sequence (P10276 whole entry, looked up): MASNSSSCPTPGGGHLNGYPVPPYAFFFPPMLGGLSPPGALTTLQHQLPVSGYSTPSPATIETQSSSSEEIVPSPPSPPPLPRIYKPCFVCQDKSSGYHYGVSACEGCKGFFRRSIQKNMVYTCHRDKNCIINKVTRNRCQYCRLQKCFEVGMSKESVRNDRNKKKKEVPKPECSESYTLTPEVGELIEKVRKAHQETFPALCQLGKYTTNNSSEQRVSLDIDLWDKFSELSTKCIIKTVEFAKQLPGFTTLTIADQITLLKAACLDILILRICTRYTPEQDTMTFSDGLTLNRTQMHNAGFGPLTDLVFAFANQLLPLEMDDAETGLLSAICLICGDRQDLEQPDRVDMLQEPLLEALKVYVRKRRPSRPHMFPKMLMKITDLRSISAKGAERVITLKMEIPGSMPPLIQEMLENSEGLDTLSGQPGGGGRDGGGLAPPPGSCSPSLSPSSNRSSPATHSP
In short: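 HepG2, transient cis-reporter transfection, 24 h exposure. mRNA readout: RT-PCR, FAM label, HpaI cut, capillary electrophoresis. DMSO baseline, gain/loss fitting.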

[10] = target: Transcription factor E2F1 (Homo sapiens) (UniProt Q01094); assay: ATG_E2F_CIS: Attagene CIS-FACTORIAL HepG2 Assay for human E2F Transcription Factor 1 (AID 2282935); conditions: HepG2 Attagene cis-reporter, E2F reporter RNA transcripts; actives raise or lower the signal
Transcription factor E2F1 (Homo sapiens), sequence (Q01094 whole entry, looked up): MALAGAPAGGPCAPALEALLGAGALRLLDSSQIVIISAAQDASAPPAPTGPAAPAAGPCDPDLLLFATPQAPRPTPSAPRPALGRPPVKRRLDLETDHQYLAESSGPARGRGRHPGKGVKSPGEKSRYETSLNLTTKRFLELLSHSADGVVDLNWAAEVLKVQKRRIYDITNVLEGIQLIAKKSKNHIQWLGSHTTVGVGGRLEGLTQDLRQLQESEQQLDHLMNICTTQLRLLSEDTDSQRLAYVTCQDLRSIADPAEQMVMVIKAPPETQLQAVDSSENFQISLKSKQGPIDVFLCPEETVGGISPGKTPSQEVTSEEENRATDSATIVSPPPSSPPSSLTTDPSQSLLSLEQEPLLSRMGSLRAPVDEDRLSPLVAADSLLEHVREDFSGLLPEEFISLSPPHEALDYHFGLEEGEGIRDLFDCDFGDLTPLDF
In short: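 Fluorescent RT-PCR products, digested with HpaI for 2 h at 37 C, are separated by capillary electrophoresis. Source RNA comes from transfected HepG2 cultures treated for 24 h.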

[11] = ATG_E_Box_CIS: Attagene CIS-FACTORIAL HepG2 Assay for human Enhancer Box (E-box) (AID 2282936); conditions: HepG2 E-box cis-reporter transcription, actives raise or lower the signal
In short: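 Fluorescent reporter fragments separated by capillary electrophoresis gave the signal; mRNA came from HepG2 cells transfected with cis-element reporters and treated 24 h. Curves fitted bidirectionally relative to DMSO controls.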

[12] = ATG_M_61_CIS: Attagene CIS-FACTORIAL HepG2 Assay for M61 Transcription Factor (Internal Marker) (AID 2282937); conditions: HepG2 Attagene CIS-FACTORIAL M61 internal marker reporter; actives raise or lower the signal
In short: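 Human liver HepG2, transient MRTU transfection (cis promoter elements), 24 h compound. Total RNA → oligo(dT) RT → PCR → FAM label → HpaI → CE. Internal background marker; bidirectional fitting, DMSO = baseline.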

[13] = ATG_EGR_CIS: Attagene CIS-FACTORIAL HepG2 Assay for human Early Growth Response 1 (EGR1) (AID 2282938); conditions: HepG2 Attagene CIS-FACTORIAL EGR reporter mRNA; actives raise or lower the signal
In short: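 Transient transfection of human HepG2 with multiple cis-regulated reporter units, chemical exposure 24 h, total RNA isolated. Reverse transcription, PCR, fluorescent labelling and capillary electrophoresis quantify reporter transcripts; activity fitted bidirectionally against DMSO.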

[14] = ATG_M_19_CIS: Attagene CIS-FACTORIAL HepG2 Assay for M19 Transcription Factor (Internal Marker) (AID 2282939); conditions: HepG2 Attagene CIS-FACTORIAL M19 internal marker reporter; actives raise or lower the signal
In short: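 HepG2 cells transiently transfected with cis-regulated multiple reporter transcription units were dosed for 24 h; reporter mRNA was quantified by RT-PCR, 6-FAM primer-extension labelling, HpaI digestion and capillary electrophoresis, with bidirectional fitting against DMSO baseline.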

[15] = ATG_Ets_CIS: Attagene CIS-FACTORIAL HepG2 Assay for human Erythroblast Transformation Specific (ETS) (AID 2282941); conditions: HepG2 ETS cis-reporter transcription, actives raise or lower the signal
In short: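 Cis-regulated reporter mRNA induction in HepG2 (transient transfection), 24 h exposure, RT-PCR plus capillary electrophoresis detection; DMSO serves as negative control and baseline.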

[16] = target: Hepatocyte nuclear factor 3-beta (Homo sapiens) (UniProt Q9Y261); assay: ATG_FoxA2_CIS: Attagene CIS-FACTORIAL HepG2 Assay for human Forkhead box A2 (FOXA2) (AID 2282942); conditions: HepG2 cis-reporter transcription factor activity, 24 h; actives raise or lower the signal
Hepatocyte nuclear factor 3-beta (Homo sapiens), sequence (Q9Y261 whole entry, looked up): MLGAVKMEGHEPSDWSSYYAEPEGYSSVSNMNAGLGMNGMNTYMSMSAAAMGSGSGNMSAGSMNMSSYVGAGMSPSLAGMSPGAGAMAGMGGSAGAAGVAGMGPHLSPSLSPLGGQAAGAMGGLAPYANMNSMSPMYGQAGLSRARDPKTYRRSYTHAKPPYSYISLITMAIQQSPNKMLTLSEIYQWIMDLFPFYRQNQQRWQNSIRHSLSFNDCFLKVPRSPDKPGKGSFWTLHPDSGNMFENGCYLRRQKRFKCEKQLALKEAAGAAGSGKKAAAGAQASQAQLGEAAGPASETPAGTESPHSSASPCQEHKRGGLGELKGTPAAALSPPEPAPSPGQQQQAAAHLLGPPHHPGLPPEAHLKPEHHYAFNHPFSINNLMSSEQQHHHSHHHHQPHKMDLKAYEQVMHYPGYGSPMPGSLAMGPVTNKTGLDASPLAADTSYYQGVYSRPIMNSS
In short: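 Transient MRTU transfection of HepG2 liver cells; 24 h treatment; total RNA → oligo(dT) RT → PCR → FAM primer extension → HpaI cut → CE. Bidirectional fit vs DMSO.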

[17] = ATG_FoxO_CIS: Attagene CIS-FACTORIAL HepG2 Assay for human Forkhead box O (FoxO) (AID 2282943); conditions: HepG2 Attagene cis-reporter, FoxO element, mRNA; actives raise or lower the signal
In short: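 Human hepatoma HepG2 cells carry transiently introduced reporter transcription units controlled by cis promoter elements. Chemical treatment lasted 24 h, and mRNA signal was compared with DMSO.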

[18] = ATG_GLI_CIS: Attagene CIS-FACTORIAL HepG2 Assay for human Zinc Finger Protein GLI1 (AID 2282945); conditions: HepG2, Attagene cis-factorial reporter mRNA, GLI element; actives raise or lower the signal
In short: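 Bidirectional curve fits relative to DMSO, using reporter mRNA levels from RT-PCR plus capillary electrophoresis. Cells were HepG2 transiently carrying cis-regulated reporter constructs, harvested 24 h after dosing.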

[19] = ATG_GATA_CIS: Attagene CIS-FACTORIAL HepG2 Assay for human GATA Binding Protein (AID 2282944); conditions: HepG2 GATA cis-element reporter, Attagene multiplex mRNA; actives raise or lower the signal
In short: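 HepG2 cells transiently transfected with multiplexed cis-element reporter units reflecting endogenous transcription factor activity; reporter mRNA measured after 24 h dosing by RT-PCR, 6-FAM labeling, HpaI digestion and capillary electrophoresis. Bidirectional fitting versus DMSO baseline.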

Measured: AC50

O=c1oc(=O)c2cc3c(=O)oc(=O)c3cc12
inactive: [1] | [2] | [3] | [4] | [5] | [6] | [7] | [8] | [9] | [10] | [11] | [12] | [13] | [14] | [15] | [16] | [17] | [18]

Cc1cccc(C)c1[N+](=O)[O-]
inactive: [1] | [2] | [3] | [4] | [5] | [6] | [7] | [8] | [9] | [10] | [11] | [12] | [13] | [14] | [15] | [16] | [17] | [18]

CCCC(=O)OCCC(C)CCC=C(C)C (centres undefined)
inactive: [1] | [2] | [3] | [4] | [5] | [6] | [7] | [8] | [9] | [10] | [11] | [14] | [15] | [16] | [19] | [18]

[Ca+2]
inactive: [1] | [2] | [3] | [4] | [5] | [6] | [7] | [8] | [9] | [10] | [11] | [15] | [16] | [17] | [19] | [18]

CC1(CO)CN(c2ccccc2)NC1=O (centres undefined)
active: [5] 9.8 µM
inactive: [1] | [2] | [3] | [4] | [6] | [7] | [8] | [9] | [10] | [11] | [13] | [14] | [15] | [16] | [19] | [18]

CCCCCC(CO)CCC (centres undefined)
inactive: [1] | [2] | [3] | [4] | [5] | [6] | [7] | [8] | [9] | [10] | [11] | [12] | [13] | [14] | [15] | [16] | [17] | [19] | [18]

C=C[C@@H](C)CCC=C(C)C
inactive: [1] | [2] | [3] | [4] | [5] | [6] | [7] | [8] | [9] | [10] | [11] | [12] | [13] | [15] | [16] | [17] | [19] | [18]

CC1(C)OC[C@@H]2O[C@@]3(C(=O)O)OC(C)(C)O[C@H]3[C@@H]2O1
inactive: [1] | [2] | [3] | [4] | [5] | [6] | [7] | [8] | [9] | [10] | [11] | [12] | [13] | [14] | [16] | [17] | [19] | [18]

Cc1cccc(Nc2ccccc2C(=O)O)c1C
inactive: [1] | [2] | [3] | [4] | [5] | [6] | [7] | [8] | [9] | [10] | [11] | [12] | [13] | [14] | [15] | [16] | [17] | [19] | [18]

CCC(=O)OCCC(C)CCC=C(C)C (centres undefined)
inactive: [1] | [2] | [3] | [4] | [5] | [6] | [7] | [8] | [10] | [11] | [12] | [13] | [14] | [15] | [16] | [17] | [19] | [18]
active: [9] 72.4 µM

CCCCCOC(=O)CCC
inactive: [1] | [2] | [3] | [4] | [5] | [6] | [7] | [8] | [9] | [10] | [11] | [12] | [13] | [14] | [15] | [16] | [17] | [19] | [18]

C=O
inactive: [1] | [2] | [3] | [4] | [5] | [6] | [7] | [8] | [9] | [10] | [11] | [12] | [13] | [14] | [15] | [16] | [17] | [19] | [18]

CO[Si](CCCn1c(=O)n(CCC[Si](OC)(OC)OC)c(=O)n(CCC[Si](OC)(OC)OC)c1=O)(OC)OC
inactive: [1] | [2] | [3] | [4] | [5] | [6] | [7] | [8] | [9] | [10] | [11] | [12] | [13] | [14] | [16] | [17] | [19] | [18]

COc1ccc(Cl)cc1C
active: [5] 36.9 µM
inactive: [1] | [2] | [3] | [4] | [6] | [7] | [8] | [9] | [10] | [11] | [12] | [13] | [14] | [15] | [16] | [17] | [19] | [18]

CCOC(=O)c1ccccc1OC
inactive: [1] | [2] | [3] | [4] | [5] | [6] | [7] | [8] | [9] | [10] | [13] | [14] | [15] | [16] | [19] | [18]
